{"source": "PubChem BioAssay AID1476", "about": "(National Center for Advancing Translational Sciences (NCATS), 2009)", "note": "Hit rate of the full screen: of about 200,000 compounds, about 4,500 (2.2%) were called active. Roughly 12% stayed inconclusive and do not appear here. For the sample, actives were picked, then their nearest neighbours and some compounds at random. A number with no mark means an inactive call. Calls come from the whole dose curve; as a rule, active = well fitted inhibition curve with a large enough effect; inconclusive = small, poorly fitted or top-dose-only effect, or effect the other way; inactive = flat fitted curve, though single readings scatter. Potency is the fitted concentration of half-maximal effect.", "data": [{"biological_target": "Cruzipain (Trypanosoma cruzi) (UniProt P25779)", "sequence (P25779 123-467 limits assumed)": "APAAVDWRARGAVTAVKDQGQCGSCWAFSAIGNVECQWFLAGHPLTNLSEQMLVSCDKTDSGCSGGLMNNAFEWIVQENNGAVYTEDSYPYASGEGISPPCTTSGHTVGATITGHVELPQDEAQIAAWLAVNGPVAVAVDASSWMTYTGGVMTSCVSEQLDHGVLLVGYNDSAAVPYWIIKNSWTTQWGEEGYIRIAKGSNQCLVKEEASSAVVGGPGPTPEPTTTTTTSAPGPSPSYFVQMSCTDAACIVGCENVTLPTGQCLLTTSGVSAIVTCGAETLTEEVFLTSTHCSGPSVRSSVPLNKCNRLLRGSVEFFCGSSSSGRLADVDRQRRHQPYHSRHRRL", "test": "qHTS Assay for Promiscuous and Specific Inhibitors of Cruzain (without detergent); note: nearly all actives have a fitted effect of over 40% in size", "settings": "purified cruzain, Z-FR-AMC fluorescence, no detergent", "description": "Cruzain is a cysteine protease from the tropical parasite Trypanosoma cruzi. Dual qHTS experiment was performed against the NCGC compound collection in order to 1) identify novel inhibitors of the enzyme and 2) profile the compound collection for promiscuous inhibitors operating via colloidal aggregation (by performing detergent-free and detergent-containing comparison screens). Cruzain was assayed by the use of fluorogenic coumarin-based substrate Z-FR-AMC: proteolytic cleavage releases AMC, whose fluorescence is measured at 360 nm excitation and 450 nm emission. Purified cruzain was supplied by the labs of Prof. James McKerrow and Brian Shoichet, UC San Francisco.\nThis assay had 0.00005% Triton X-100 concentration. See also releated assay \"qHTS Assay for Promiscuous and Specific Inhibitors of Cruzain (with detergent)\" with 0.01% Triton X-100.\nSee following references for additional details:\nAssay Provider: Shoichet, Brian; University of California, San Fancisco\nScreening Center PI: Austin, C.P.\nScreening Center: NIH Chemical Genomics Center [NCGC]\nBuffer: 100 mM Sodium Acetate, pH 5.5, 5 mM DTT, Triton X-100 concentration: 0.01%.\nBuffer in columns 3 and 4 as negative control (no enzyme).\nSubstrate solution: 2 uM final concentration of Z-FR-AMC (catalog number I-1160, Bachem) dispensed throughout the plate.\nEnzyme: 1.5 nM Cruzain final concentration in columns 1, 2, 5-48. Column 1 is neutral (100% activity). Column 2 contained titration of covalent inhibitor K11777, starting concentration 1 mM, then 1:2 dilution in duplicate).\nThree uL of enzyme or buffer were dispensed to 1536-well Greiner black solid bottom plates. Compounds and controls (23 nL) were transferred via Kalypsys PinTool. The plates were incubated for 15 min at room temperature, and then 1 uL of substrate solution was added to start the reaction. The plates were immediately transferred to and read 4 times every 30 seconds for 2 min on ViewLux High-throughput CCD imager (Perkin-Elmer) using 360 nm excitation and 450 nm emission fluorescence protocol. The fluorescence intensity difference between the third and the first time points (time lapse of 60 seconds) was used to compute reaction progress.", "units": {"max response, negative = inhibition": "%"}, "values": [{"molecule": "Cc1cc(C)c(C2C3=C(Nc4c2c(C)nn4-c2ccccn2)c2ccccc2C3=O)c(C)c1", "note": "(stereo not given)", "Potency": "12.6 µM (active)"}, {"molecule": "O=C(Nc1ccc2nc(SCC(=O)N3CCCc4ccccc43)sc2c1)c1ccc(Cl)cc1", "Potency": "10 µM (active)"}, {"molecule": "Cc1ccc(C)c(N2CCN(C(c3ccccc3)c3nnc(-c4ccccc4)o3)CC2)c1", "note": "(stereo not given)", "max response, negative = inhibition": -12.6}, {"molecule": "CC(C)OC(=O)c1c(NC(=O)c2ccco2)sc2c1CCCC2", "max response, negative = inhibition": -12.4}, {"molecule": "COc1ccccc1-c1noc(CSc2nnc(-c3ccccc3)n2-c2ccc(C)c(C)c2)n1", "max response, negative = inhibition": -9.67}, {"molecule": "CCc1cccc(NC(=O)CN(c2ccc(C)c(C)c2)S(=O)(=O)c2ccsc2C(=O)OC)c1", "max response, negative = inhibition": -9.83}, {"molecule": "CC(C)OCCCNc1ncnc2c1[nH]c1ccc(F)cc12", "max response, negative = inhibition": -22.4}, {"molecule": "CCOc1cccc(NC(=O)c2ccc(F)c(S(=O)(=O)N(CC)c3cccc(C)c3)c2)c1", "max response, negative = inhibition": -18}, {"molecule": "N#C/C(=C1\\CCCN1)c1nc(-c2ccccc2)cs1", "max response, negative = inhibition": -17.6}, {"molecule": "Cc1ccccc1CN1CCC(CNC(=O)c2cc3ccc4cccnc4c3[nH]2)CC1", "max response, negative = inhibition": -9.74}, {"molecule": "O=C(NCCS(=O)(=O)N1CCN(c2ccc(F)cc2)CC1)c1ccccc1Br", "max response, negative = inhibition": -13}, {"molecule": "O=C(NCc1ccccc1Cl)c1cccn1-c1nnc(N2CCCCC2)s1", "max response, negative = inhibition": -7.04}, {"molecule": "CCC(=O)N1CCc2cc(S(=O)(=O)NC(CC(C)C)C(=O)NCCc3cccc(C)c3)ccc21", "note": "(stereo not given)", "max response, negative = inhibition": -3.67}, {"molecule": "COc1c(Cl)cc(Cl)cc1C(=O)Nc1cccc2cccnc12", "max response, negative = inhibition": -4.23}, {"molecule": "CN(C(=O)c1ccc2c(c1)N(Cc1cccc(Cl)c1)C(=O)c1ccccc1S2=O)C1CCCCC1", "note": "(stereo not given)", "max response, negative = inhibition": -3.62}, {"molecule": "Brc1ccc(-c2csc(N/N=C/c3ccc4c(c3)OCO4)n2)cc1", "Potency": "10 µM (active)"}, {"molecule": "CCc1ccccc1NC(=O)CSc1nc(C)c(C(=O)Nc2ccccc2)c(-c2ccc(Cl)cc2)c1C#N", "max response, negative = inhibition": 4.27}, {"molecule": "Cc1ccc(NC(=S)N/N=C2/CCCc3c(C)cc(C)cc32)cc1", "Potency": "31.6 µM (active)"}, {"molecule": "COc1ccc(OC)c(Nc2nc(-c3ccc(O)c(O)c3)cs2)c1", "max response, negative = inhibition": -16.7}, {"molecule": "CC(=O)Nc1ccc(S(=O)(=O)NCC2CCC(C(=O)NCCc3ccccc3)CC2)cc1", "note": "(stereo not given)", "max response, negative = inhibition": -2.5}, {"molecule": "O=C1CSC2(C(=O)N(Cc3ccccc3)c3ccccc32)N1c1cccc(F)c1", "note": "(stereo not given)", "max response, negative = inhibition": 2.62}, {"molecule": "O=C(Cn1c(=O)n(-c2ccc(F)cc2)c(=O)c2sc3ccccc3c21)NC1CCCC1", "max response, negative = inhibition": -5.91}, {"molecule": "O=C(OCN1C(=O)c2ccccc2C1=O)/C(=C\\c1ccco1)NC(=O)c1ccccc1", "Potency": "0.398 µM (active)"}, {"molecule": "O=C(CSc1nccn1C1CCCC1)Nc1cc(C(F)(F)F)ccc1Cl", "max response, negative = inhibition": 9.92}, {"molecule": "Cc1ccc(Nc2c(-c3ccc(Cl)cc3)nc3sccn23)c(C)c1", "Potency": "31.6 µM (active)"}, {"molecule": "COc1ccc(C(=O)Nc2ncc3c(n2)-c2ccccc2CC3)cc1", "max response, negative = inhibition": -8}, {"molecule": "Brc1ccc(/C=N/N2CCN(C3c4ccccc4-c4ccccc43)CC2)s1", "Potency": "12.6 µM (active)"}, {"molecule": "Cc1ccc(-c2nc(CS(=O)(=O)CC(=O)NCc3ccccc3Cl)c(C)o2)cc1", "max response, negative = inhibition": -2.75}, {"molecule": "Cc1ccc(Nc2nnc(SCC(=O)c3cc4ccccc4o3)s2)cc1C", "Potency": "15.8 µM (active)"}, {"molecule": "CCCNC(=O)CCC(=O)N1Cc2ccccc2Oc2ncccc21", "max response, negative = inhibition": -4.94}, {"molecule": "COc1ccc(N(C)C(=O)CCS(=O)(=O)c2cccc3nsnc23)cc1", "max response, negative = inhibition": -4.91}, {"molecule": "Cc1ccc2c(=O)cc(C(=O)Nc3sc4c(c3C(=O)NCc3cccnc3)CCCC4)oc2c1", "max response, negative = inhibition": -7.89}, {"molecule": "Cc1ccc(-n2c(/C=C/c3cccc(C(F)(F)F)c3)nc3ccccc3c2=O)cc1", "max response, negative = inhibition": -0.135}, {"molecule": "COc1ccccc1/C=C/c1nc(C#N)c(NC(C)c2ccccc2)o1", "note": "(stereo not given)", "max response, negative = inhibition": -27.6}, {"molecule": "CC(=O)c1ccc(NC(=O)CSc2nnc(NC(=O)Nc3ccccc3)s2)cc1", "max response, negative = inhibition": 10.4}, {"molecule": "COCC(C)n1c(SCc2ccc(C(=O)OC)o2)nc2ccccc2c1=O", "note": "(stereo not given)", "max response, negative = inhibition": 12.5}, {"molecule": "Clc1ccccc1CSc1nnc(-c2ccco2)c(-c2ccco2)n1", "Potency": "15.8 µM (active)"}, {"molecule": "CCc1ccc(S(=O)(=O)n2ccnc2)cc1", "max response, negative = inhibition": 3.23}, {"molecule": "O=C(CSc1oc(-c2ccco2)nc1S(=O)(=O)c1ccc(Cl)cc1)c1ccccc1", "max response, negative = inhibition": 10.2}, {"molecule": "COCCNC(=O)c1ccc2c(c1)N(Cc1cccc(Cl)c1)C(=O)c1ccccc1S2(=O)=O", "max response, negative = inhibition": 9.95}, {"molecule": "COc1ccc2oc(-c3ccc(C)c(NC(=O)c4sc5ccccc5c4Cl)c3)nc2c1", "max response, negative = inhibition": -7.77}, {"molecule": "CCOc1ccc(NC(=O)CSc2nc3c(c(=O)n2-c2ccccc2OC)SCC3)cc1", "max response, negative = inhibition": -2.8}, {"molecule": "Cc1ccc(S(=O)(=O)N2CC(=O)Nc3ccccc32)cc1C", "max response, negative = inhibition": 2.47}, {"molecule": "O=C(Nc1ccc(N2C(=O)c3cccc4cccc(c34)C2=O)cc1)c1ccc(N2CCCCC2)c([N+](=O)[O-])c1", "Potency": "7.94 µM (active)"}, {"molecule": "Cc1noc2ncnc(NCc3ccccc3Cl)c12", "max response, negative = inhibition": -9.31}]}]}
